High-throughput results deposited in PubChem BioAssay by National Center for Advancing Translational Sciences (NCATS).
HCV inh: HCV inhibition | 340,000 tested, 3.4% active | Huh7.5.1 HCVcc-Cre infection, luciferase reporter, 44 h | Potency, µM (series often up to 41.8 µM), without a hit: top-dose activity change, negative = inhibition, actives largely listed as inhibitors | AID 651820; further: potency means the concentration at half of the fitted maximal effect; on the % scale 0 is the no-effect control and ±100 the full control effect
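A cell-based infection assay in which seeded cells (1,000 per well) receive test compound after 4 h, are inoculated with HCVcc-Cre at approximately 0.5 moi, and are incubated 44 h before luminescence detection.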
Shiga toxin inh: inhibitors of Shiga toxin in Vero cells. Vero cells, Shiga toxin protein synthesis inhibition reporter. inhibition, % at 38.7 µM. 290,000 tested, 9.2% active. AID 2315; in the data active means inhibition mostly above about 28%, no sharp cut-off; inactive means mostly below about 43%; further: 0% is about no effect
Pf growth 48h: inhibits P. falciparum growth in the first generation, 48 h; 310,000 tested, 5.9% active; Potency, µM (highest dose often 28.7 µM), for inactives: at the top dose activity change, negative = inhibition, actives largely listed as inhibitors; P. falciparum luciferase growth in erythrocytes, 48 h; further: potency means the concentration at half of the fitted maximal effect; on the % scale 0 is the no-effect control and ±100 the full control effect
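Here the parasites carry a stable luciferase gene and grow inside erythrocytes in Albumax-based RPMI medium with compound for one erythrocytic cycle. Activity is scored as loss of luminescent signal.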
HCMV inh: inhibitors of human cytomegalovirus. HFF cells, HCMV-luciferase reporter, 72 h; stronger effect = lower value. 410,000 tested, 4.5% active. activity change, negative = inhibition, % at 57.5 µM; in the data active means activity change below about -60%; inconclusive means no clear call, values can overlap the other calls; inactive means above about -39%; further: on the % scale 0 is the no-effect control and ±100 the full control effect
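After 16 h attachment at 37C, HFF cells received test compound and HCMV-luciferase (1 PFU/cell); reporter luminescence read 72 h later, data normalized against buffer-only and known inhibitor Salinomycin.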
Pf growth 96h: P. falciparum growth inhibition at 96 hours; AID 504834; P. falciparum luciferase reporter growth, 96 h; Potency, µM (top dose mostly 28.7 µM), for the others: at the highest dose activity change, negative = inhibition, hits mostly inhibitors; 320,000 tested, 6.9% active; further: potency means the concentration at half of the fitted maximal effect; on the % scale 0 is the no-effect control and ±100 the full control effect
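P. falciparum expressing integrated firefly luciferase, in erythrocytes at 2% hematocrit, 0.05% parasitemia, incubated with compounds 96 h at 37 C, 5% CO2. Growth inhibition read as loss of luminescence; two-generation exposure targets delayed-death apicoplast inhibitors.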
CHX counter: affects cycloheximide protein synthesis inhibition readout, counter-screen; cell reporter, cycloheximide protein synthesis inhibition counterscreen; max response, %; 300,000 tested, 12% active; AID 2314; in the data active means max response mostly above about 13%, no sharp cut-off; inactive means mostly below about 14%; further: read at 38.3 µM for the half of the compounds with a filed dose; 0% is about no effect
* = called active by the depositor; i = inactive; ? = inconclusive; . = no result given; + = active, no number. Only some compounds are listed: those with a hit (about 21% of all), similar ones and a draw of the others. Unless noted, the call rests on the fitted dose curve; in most records, active means well fitted inhibition curve with a large enough effect; inconclusive means small, poorly fitted or top-dose-only effect, or another doubt; inactive means no such curve, though single readings can be large or run the other way.

SMILES	HCV inh	Shiga toxin inh	Pf growth 48h	HCMV inh	Pf growth 96h	CHX counter
CCn1c2ccccc2c2cc(NC(=O)c3cccc(OC)c3OC)ccc21	?	16	-15%	-3	4.1µM*	2
COc1cc(C(=O)N2CCN(CCc3ccccn3)CC2)cc(OC)c1OC	.	.	.	11	.	.
Cc1ccc(C)c(NC(=O)Cn2ncc3c(C)n(Cc4ccc(F)cc4)c(C)c3c2=O)c1	.	.	.	5	.	.
COc1ccccc1NC(=O)c1cccc(S(=O)(=O)N2CCN(c3ccccc3)CC2)c1	?	.	?	-19	?	.
COC(=O)C1=COC(C)C2CN3CCc4c([nH]c5cc(OC)c(OC)cc45)C3CC12 (centres undefined)	?	-10	?	-3	0.83µM*	-2
Nc1ncc(/C=C/CNC(=O)c2cc(Cl)c(Br)[nH]2)[nH]1	.	.	.	-15	.	.
CC(=O)N1CCc2cc(S(=O)(=O)NC(C(=O)Nc3ccc(C)cc3C)C(C)C)ccc21 (centres undefined)	.	.	.	-16	.	.
Cc1ccc(C2=Nc3ccccc3NC(c3ccncc3)=N2)cc1	.	.	.	-32	.	.
Nc1nc(Cl)cc(NCCc2ccccc2)n1	.	13	21%	2	31%	15*
COc1ccc(S(=O)(=O)N2CCCC2CNC(=O)C(=O)Nc2cccc(F)c2)cc1 (centres undefined)	?	.	?	-13	?	.
Cc1cc(C)c(NC(=O)c2cc(S(=O)(=O)N3CCOCC3)ccc2F)c(C)c1	-4%	-1	-17%	10	31%	5
C#Cc1ccc([C@H]2C=C(C(=O)OCC=C)O[C@@H](OCCCCO)C2)cc1	11%	.	.	-67*	.	.
CSC(=NS(=O)(=O)c1ccc(N)cc1)NS(=O)(=O)c1cccs1	5%	.	.	-14	.	.
O=C(CN1C2CCCC1CC(NC(=O)c1ccccc1)C2)Nc1nccs1 (centres undefined)	10%	-8	?	5	9.3µM*	-2
CCOC(=O)N1CCN(C(=O)c2ccc3c(c2)N(Cc2ccccc2F)C(=O)c2ccccc2S3=O)CC1 (centres undefined)	.	.	.	13	.	.
CC(C)(C)c1ccc(C(=O)CCCN2CCC(OC(c3ccccc3)c3ccccc3)CC2)cc1	.	.	9.5µM*	.	7.6µM*	.
Cc1ccccc1-c1noc(-c2ccccc2C(=O)NCC2CCCO2)n1 (centres undefined)	-12%	46	37%	-10	38%	17
CCCCC(=O)Nc1ccc(NC(=O)C2CC2)cn1	-9%	33	93%	119	324%	11
Cc1noc(C)c1-c1nc(CS(=O)(=O)c2ccccc2)no1	24%	-5	?	-84*	0%	11
Nc1nonc1-n1nnc(C(=O)N/N=C/c2ccccc2Cl)c1-c1ccc2c(c1)OCO2	-5%	1	2.9µM*	0	0.66µM*	3
Cc1ccccc1CN1[C@@H](C)[C@H](c2ccccc2)Oc2cccc(NCC(C)C)c2S1(=O)=O	.	.	.	-33	.	.
Cc1nc(-c2ccccc2)nc2[nH]c(-c3ccccc3)cc(=O)c12	?	52	.	39	.	-3
COc1ccc(NCC(=O)Nc2ccc(Br)cc2F)c(OC)c1	2%	4	?	-28	?	8
Nc1nonc1-n1nnc(C(=O)N/N=C/c2ccncc2)c1-c1cccs1	12%	-5	-3%	+	-13%	-1
CCOC(=O)c1csc(CCNC(=O)c2ccccc2)n1	.	.	.	-38	.	.
SMILES	HCV inh	Shiga toxin inh	Pf growth 48h	HCMV inh	Pf growth 96h	CHX counter
CC(C)N(Cc1nccn1C)C(=O)c1ccc2oc(Cc3ccccc3)nc2c1	4%	13	?	-13	3%	1
COc1nc(SCC(=O)Nc2ccccc2Cl)nc(N(C)C)n1	-11%	40	10%	0	5%	18*
COc1ccc(NC(=O)c2cccc(S(=O)(=O)N3CCOCC3)c2)cc1	-16%	29	8%	3	-20%	7
CC(=O)c1c(C)[nH]c(C(=O)OCC(=O)Nc2ccc(Cl)c(S(=O)(=O)N(C)C)c2)c1C	4µM*	14	1.2µM*	0	6.6µM*	3
Cc1c(C(=O)Oc2ccc(-c3cnc4ccccc4n3)cc2)cccc1[N+](=O)[O-]	12%	95*	73%	97	220%	37*
CC1CCCCN1Cc1c(O)ccc2c(=O)c(-c3ccc(Cl)cc3Cl)coc12 (centres undefined)	-12%	-9	?	24	9%	-2
Cc1ccc(OCC(=O)Nc2nnc(C3CCCO3)s2)c(Br)c1 (centres undefined)	?	70*	12%	-12	?	15
CC(C)c1onc(C(=O)NC(C)c2ccccc2)c1[N+](=O)[O-] (centres undefined)	9%	-3	3%	-34	49%	9
COc1ccc(-c2cc3ccc(O)cc3oc2=O)cc1	-24%	74*	152%	0	188%	37*
C=CCOC(=O)C1=C[C@H](c2coc3ccccc3c2=O)[C@@H](CCCO)[C@H](OCC)O1	-7%	-23	-35%	-4	-17%	-2
CC(C)c1ccc(Nc2nnc(SCC(=O)NCC3CCCO3)s2)cc1 (centres undefined)	?	.	.	29	.	.
CCC(=O)NCCn1c(C)cc2ccccc21	4%	3	?	.	-14%	-1
O=C(COc1ccccc1F)N/N=C1\CCCc2ccccc21	?	79*	183%	41	98%	35*
Cc1cc(-c2nnc(SCC(=O)Nc3nccs3)o2)no1	10%	43*	?	27	14%	20*
O=C(Cc1coc2ccc3ccccc3c12)Nc1nccs1	-23%	9	.	-24	?	7
CCN(CC)C(=O)C1CCN(S(=O)(=O)c2c(C)noc2/C=C/c2cccc(OC)c2)CC1	.	.	.	0	.	.
CCOC(=O)c1ccc(NC(=O)c2cccc(C)c2[N+](=O)[O-])cc1	?	52*	?	-37	14%	20*
CCCCC(=O)NC(=S)Nc1ccc(NC(=O)C(C)C)c(OC)c1	-8%	-16	-10%	-17	187%	7
COc1ccc(CNC(=O)CN2C(=O)C(c3ccccc3)Oc3cccnc32)cc1 (centres undefined)	-16%	15	-3%	-1	?	-3
Cc1ccc(-c2nc3ncccc3o2)cc1N	2%	62*	101%	174	?	49*
Cc1ccc(NC(=O)c2cc(-c3ccccc3)n[nH]2)cc1	-14%	49*	77%	-3	5%	39*
Cc1cccc(C(=O)OC2CCOC2=O)c1O (centres undefined)	55%	32	5%	-23	18%	-2
OC(CNc1ccnc2cc(Cl)ccc12)CNC1CCCCC1 (centres undefined)	?	.	.	-78*	.	.
CCNC(=S)NNC(=O)c1cc(-c2cc(C)ccc2C)nc2ccccc12	5%	8	?	61	5.2µM*	13
COc1ccccc1N(C)S(=O)(=O)c1ccc(C(=O)Nc2nccs2)cc1	11µM*	.	15µM*	?	?	.
Cc1ccc(C(=O)N2CCCC(CCC(=O)N3CCN(c4ccccn4)CC3)C2)cc1C (centres undefined)	?	15	?	?	?	-1
C=CCCC1CN(Cc2ccc(OC)cc2)S(=O)(=O)c2c(Oc3ccc(OC)cc3)cccc2O1 (centres undefined)	.	.	.	-9	.	.
CN(C)c1cccc(NC(=O)C2Cc3c(-c4ccccc4Oc4ccccc4)ccnc3O2)c1 (centres undefined)	.	.	.	-83*	.	.
